# Measurements: PubChem BioAssay AID1224858 (National Center for Advancing Translational Sciences (NCATS), 2016)
# Results filed as inconclusive are left out. Values without a mark were called inactive. Active and inactive are the calls of the source. The call rests on the fitted dose curve; in most records, active means well fitted inhibition curve with a large enough effect; inconclusive means small, poorly fitted or top-dose-only effect; inactive means no such curve, though single readings can be large or run the other way.
# Assay: Confirmation assay for measurement of the activity of small molecule inhibitors on Zika virus induced Caspase-3 activity in human astrocytes
# Conditions: ZIKV-induced caspase-3/7 luminescence, 6 h; series mostly up to 46.1 µM; activity, negative = inhibition: at the top concentration
# In short: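 Human astrocytes were pretreated 1 h with compound, then infected with ZIKV (2 FFU/cell) for 6 h at 37 C. Caspase-3/7 activity by Caspase-Glo luminescence; percent inhibition versus uninfected and infected wells.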
Structure (SMILES),"activity, negative = inhibition",Potency
CCCC(=O)OC[C@@H](OC(=O)CCC)[C@@H](OC(=O)CCC)[C@H](Cn1c2nc(=O)[nH]c(=O)c-2nc2cc(C)c(C)cc21)OC(=O)CCC,-26.4%,–
O=C(O)[C@@H](c1ccc(OCc2ccc3ccccc3n2)cc1)C1CCCC1,–,8.69 µM (active)
CC(C)(C)COc1ccc(-n2cc(C(=O)O)cn2)cc1C#N,–,7.08 µM (active)
COc1cccc(-c2ccc(NC(=O)C3=C(C(=O)O)CCC3)c(F)c2)c1,–,2.45 µM (active)
C[C@@H](N)c1ccc(C(=O)Nc2ccnc3[nH]ccc23)cc1,0.169%,–
O=C1C(Cl)=C(NCCN2CCOCC2)C(=O)c2ncccc21,–,6.15 µM (active)
CN(C)c1cc(NC(=O)CNC(C)(C)C)c(O)c2c1C[C@@H]1C[C@H]3[C@H](N(C)C)C(=O)C(C(N)=O)=C(O)[C@@]3(O)C(=O)C1=C2O,-3.13%,–
O=c1oc2cc(O)ccc2s1,-9.23%,–
C/C(=N\O)c1ccc(OCC(=O)N2CCCCC2)cc1,–,9.75 µM (active)
CC(=C(CCOC(=O)C(C)C)SSC(CCOC(=O)C(C)C)=C(C)N(C=O)Cc1cnc(C)nc1N)N(C=O)Cc1cnc(C)nc1N,-20.1%,–
CN(C)c1ccc2cc(C(=O)N[C@@H](CCCN=C(N)CCl)C(=O)NCc3ccccc3)ccc2c1,-11.3%,–
Nc1ccc(N=Nc2ccccc2)c(N)n1,–,15.5 µM (active)
CCN1CCC(n2cc(CNc3cc(Cl)c4ncc(C#N)c(Nc5ccc(F)c(Cl)c5)c4c3)nn2)CC1,-8.22%,–
O=C(/C=C/c1ccc(O)cc1)c1ccc(O)cc1O,–,2.75 µM (active)
CC(C)(C)OC(=O)CN(Cc1ccc(Cl)cc1)Cc1ccc([N+](=O)[O-])s1,-24.1% [at 88.3 µM],–
O=C(Nc1ccc(OC(F)(F)F)cc1)c1sccc1NCc1ccnc2ccccc12,–,7.74 µM (active)
CN(C)CCCSc1ccccc1NC(=O)/C=C/c1ccccc1,–,13.8 µM (active)
O=C(CS)Nc1ccccc1,14%,–

Structure (SMILES),"activity, negative = inhibition",Potency
COc1ccnc2c1CCCCC2S(=O)c1nc2ccccc2[nH]1 (stereo unspecified),54%,–
Cc1cccc(C#Cc2ccccc2)n1,–,6.15 µM (active)
c1ccc(CCNc2nc(-c3ccccc3)cs2)cc1,–,10.9 µM (active)
N[C@H](CSC(c1ccccc1)(c1ccccc1)c1ccccc1)C(=O)O,17.5%,–
Cc1ccc2c(n1)Oc1ccc(C(C)C(=O)OCC(=O)N(C)C)cc1C2 (stereo unspecified),–,19.5 µM (active)
COc1ccc(NC(=O)/C=C/c2ccc(Cl)cc2)cc1,–,3.88 µM (active)
O=C(O)c1cc([N+](=O)[O-])ccc1NCCCc1ccccc1,–,8.69 µM (active)
COc1ccc(CC2=NN3C([C@@H](CCc4ccccc4)[C@@H](C)O)=NC(C)C3C(=O)N2)cc1OC (stereo partly specified),-7.76%,–
Cc1ccc(O)c(N=Nc2ccccc2)n1,–,1.73 µM (active)
NC(N)=NN=C(/C=C/c1ccc([N+](=O)[O-])o1)/C=C/c1ccc([N+](=O)[O-])o1,-25.3%,–
CC(=O)Oc1cccc2c1C(=O)c1c(OC(C)=O)cc(C(=O)O)cc1C2=O,–,15.5 µM (active)
Nc1ccc2c(c1)CN1C(=O)c3ccccc3C1=N2,–,2.13 µM (active)
CC[C@]1(O)C[C@H]2CN(CCc3c([nH]c4ccccc34)[C@@](C(=O)OC)(c3cc4c(cc3OC)N(C=O)[C@H]3[C@@](O)(C(=O)OC)[C@H](OC(C)=O)[C@]5(CC)C=CCN6CC[C@]43[C@@H]65)C2)C1,4.34%,–
COc1ccc(/C=C/C(=O)Nc2ccccc2C(=O)O)cc1OC,–,13.8 µM (active)
O=C(Nc1ncc([N+](=O)[O-])s1)c1cccs1,–,1.95 µM (active)
Nc1ncnc2c1ncn2[C@@H]1O[C@@H](CO)[C@H](O)[C@H]1O,-6.91% [at 23.8 µM],–
CC(C)OC(=O)CCCC=CC[C@@H]1[C@H](C=C[C@@H](O)COc2cccc(C(F)(F)F)c2)[C@H](O)C[C@@H]1O,38.6%,–
CCOCCOC(=O)/C=C/c1ccc(OC)cc1,-28.8%,–
